Test results reported in PubChem BioAssay (EPA / NIEHS).
The source made the active and inactive calls. Rule for the calls: active = hit-call score of the fitted dose curve at least 0.9, where 1 is the maximum; inactive = score below 0.9.

Legend:
[1] = APR_HepG2_CellCycleArrest_24hr: Apredica 24-hour HepG2 Assay for Cell Cycle Arrest (AID 2282905); conditions: imaging, actives raise or lower the signal;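 note: cell cycle arrest scored as ratio of 2N to 4N nuclear DNA content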
Outline: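 Readout: Hoechst 33342 nuclear DNA content by high-content fluorescent imaging, six images/well, 20x. Human HepG2 liver cells, 24 hr compound exposure, 0.39–200 uM, final DMSO 0.5% v/v. Gain or loss fitted relative to DMSO baseline.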

[2] = APR_HepG2_NuclearSize_24hr: Apredica 24-hour HepG2 Assay for Nuclear Size (AID 2282907); conditions: high-content imaging, actives raise or lower the signal
Outline: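 Read-out: nuclear diameter from Hoechst 33342 (2 ug/mL) imaging of fixed HepG2 cells, 20x, six fields/well. Compounds ran at 0.39–200 uM for 24 hr, 0.5% DMSO final. Gain or loss was fitted bidirectionally relative to the DMSO baseline.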

[3] = APR_HepG2_CellLoss_24hr: Apredica 24-hour HepG2 Assay for Cell Loss (AID 2282908); conditions: high-content imaging;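 for AC50: fit in both directions so a hit may be cell loss or gain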
Outline: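 Read-out: Hoechst 33342-stained nuclei counted by automated fluorescence imaging after formaldehyde fixation and Triton permeabilization. Ten concentrations, 0.39 to 200 uM, duplicate wells, 0.5% DMSO final. Gain or loss of signal fitted relative to DMSO baseline.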

[4] = APR_HepG2_MicrotubuleCSK_24hr: Apredica 24-hour HepG2 Assay for Microtubule CSK Stabilty (AID 2282909); conditions: HepG2 microtubule cytoskeleton imaging, actives raise or lower the signal
Outline: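 Read-out: alpha-tubulin immunofluorescence intensity by automated high-content imaging of fixed HepG2 cells after 24 h compound treatment. Ten concentrations, 0.39 to 200 uM, in duplicate; DMSO 0.5% v/v. Taxol positive control; DMSO-normalized bidirectional curve fitting.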

[5] = APR_HepG2_MitoticArrest_24hr: Apredica 24-hour HepG2 Assay for Mitotic Arrest (AID 2282910); conditions: high-content imaging, actives raise or lower the signal
Outline: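 High-content imaging of fixed HepG2 cells labeled with Hoechst 33342 and anti-phospho-histone H3, after 24 h treatment. Ten concentrations 0.39 to 200 uM in duplicate, final DMSO 0.5%; changes fitted both directions relative to DMSO.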

[6] = APR_HepG2_MitoMembPot_24hr: Apredica 24-hour HepG2 Assay for Mitochondrial Membrane Potential (AID 2282911); conditions: imaging, actives raise or lower the signal
Outline: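 Mitochondrial dye uptake (MitoTracker Red CMXRos, 250 nM, 30 min pre-fixation) in HepG2 after 24 hr compound exposure, 0.39–200 uM; ArrayScan images at 20x, activity fitted in both directions relative to DMSO.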

[7] = APR_HepG2_MitoMass_24hr: Apredica 24-hour HepG2 Assay for Mitochondrial Mass (AID 2282912); conditions: high-content imaging, actives raise or lower the signal
Outline: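 HepG2, 24 hr dosing, 10 concentrations 0.39–200 uM in duplicate, DMSO 0.5% final. MitoTracker Red CMXRos 250 nM, 30 min pre-fix; 3.7% formaldehyde fix. Imaging-based fluorescence intensity; gain/loss fit vs DMSO baseline.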

[8] = APR_HepG2_p53Act_24hr: Apredica 24-hour HepG2 Assay for p53 Activation (AID 2282913); conditions: high-content imaging, actives raise or lower the signal;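 note: p53 protein immunofluorescence averaged per cell in HepG2 with Hoechst nuclei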
Outline: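 Following 24 hr dosing of HepG2 at 0.39–200 uM, the cells undergo formaldehyde fixation, Triton permeabilization and multiplexed antibody labeling that includes p53 (Cy5). Signal from the imaging is referenced to DMSO solvent controls.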

[9] = APR_HepG2_CellCycleArrest_72hr: Apredica 72-hour HepG2 Assay for Cell Cycle Arrest (AID 2282914); conditions: high-content imaging, actives raise or lower the signal
Outline: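 Using multiplexed high-content imaging, HepG2 nuclei stained with Hoechst 33342 (2 ug/mL) were analysed for DNA content after fixation and permeabilization. Treatment lasted 72 hr across 0.39–200 uM in duplicate with final DMSO 0.5% v/v; DMSO served as negative control.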

[10] = APR_HepG2_CellLoss_72hr: Apredica 72-hour HepG2 Assay for Cell Loss (AID 2282915); conditions: high-content imaging
Outline: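 Cell number comes from Hoechst 33342-labelled nuclei, imaged at 20x after 3.7% formaldehyde fixation. Dosing was 0.39–200 uM, ten concentrations in duplicate, 0.5% DMSO final, for 72 h. Bidirectional fit relative to DMSO baseline.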

[11] = APR_HepG2_P-H2AX_72hr: Apredica 72-hour HepG2 Assay for H2AX Phosphorylation (AID 2282916); conditions: imaging, actives raise or lower the signal;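 note: phospho-histone H2A.x immunostain intensity per cell marking DNA damage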
Outline: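 Readout: phospho-H2A.x immunofluorescence (FITC secondary) plus Hoechst nuclear stain, high-content imaging at 20x, six fields/well. HepG2, 72 hr compound exposure, 0.39–200 uM, final DMSO 0.5% v/v. Gain or loss fitted relative to DMSO baseline.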

[12] = APR_HepG2_MitoMembPot_72hr: Apredica 72-hour HepG2 Assay for Mitochondrial Membrane Potential (AID 2282917); conditions: imaging, actives raise or lower the signal
Outline: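 Membrane potential read by MitoTracker Red CMXRos (250 nM, 30 min, pre-fixation) fluorescence imaging of HepG2 after 72 hr exposure. Ten concentrations, 0.39–200 uM, duplicate wells, 0.5% DMSO; fitted in both directions against DMSO baseline.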

[13] = APR_HepG2_MitoticArrest_72hr: Apredica 72-hour HepG2 Assay for Mitotic Arrest (AID 2282918); conditions: high-content imaging, actives raise or lower the signal
Outline: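 Using high-content imaging of fixed HepG2 cells, phospho-histone H3 signal was measured following a 72 hr incubation with ten-point compound dilutions up to 200 uM. DMSO served as the negative control and baseline for bidirectional curve fitting.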

[14] = APR_HepG2_MicrotubuleCSK_72hr: Apredica 72-hour HepG2 Assay for Microtubule CSK Stabilty (AID 2282919); conditions: HepG2 microtubule cytoskeleton, high-content imaging, actives raise or lower the signal
Outline: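 High-content imaging of alpha-tubulin staining in fixed HepG2 cells after 72 hr treatment with ten concentrations from 0.39 to 200 uM (0.5% DMSO). Fitting was bidirectional against DMSO; taxol served as positive control.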

[15] = APR_HepG2_StressKinase_72hr: Apredica 72-hour HepG2 Assay for Stress Kinase (AID 2282921); conditions: HepG2 stress kinase (phospho-c-Jun) imaging, actives raise or lower the signal
Outline: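 Phospho-c-Jun immunofluorescence measured by high-content imaging at 20x, six fields per well; bidirectional curve fitting against DMSO as baseline. Dosing: 0.39–200 uM, 72 h, 0.5% DMSO final.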

[16] = APR_HepG2_MitoMass_72hr: Apredica 72-hour HepG2 Assay for Mitochondrial Mass (AID 2282924); conditions: high-content imaging, actives raise or lower the signal;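 note: MitoTracker Red CMXRos stain intensity per cell imaged as mitochondrial mass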
Outline: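 Readout is imaged MitoTracker Red (250 nM, 30 min, pre-fixation) signal, fitted bidirectionally against DMSO baseline. Human HepG2 liver cells received compound 0.39–200 uM in duplicate for 72 hr, final DMSO 0.5%.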

[17] = APR_HepG2_NuclearSize_72hr: Apredica 72-hour HepG2 Assay for Nuclear Size (AID 2282925); conditions: high-content imaging, actives raise or lower the signal
Outline: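 Nuclear size was read by high-content imaging of Hoechst 33342 stain after formaldehyde fixation. Compounds ran 72 h on HepG2 at 0.39 to 200 uM, with final DMSO 0.5% v/v. Curves fitted both directions relative to DMSO control.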

[18] = APR_HepG2_StressKinase_24hr: Apredica 24-hour HepG2 Assay for Stress Kinase (AID 2282922); conditions: HepG2 stress kinase (phospho-c-Jun) imaging, actives raise or lower the signal
Outline: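 High-content imaging of phospho-c-Jun immunofluorescence in fixed, permeabilized HepG2 cells after 24 h dosing. Ten concentrations, 0.39 to 200 uM, run in duplicate at 0.5% v/v DMSO; gain or loss of signal versus DMSO.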

[19] = APR_HepG2_P-H2AX_24hr: Apredica 24-hour HepG2 Assay for H2AX Phosphorylation (AID 2282920); conditions: high-content imaging, actives raise or lower the signal
Outline: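 Human HepG2 liver cells, treated 24 hr with test chemicals (0.39–200 uM, final DMSO 0.5% v/v), are fixed and co-stained for phospho-H2A.x and c-Jun with Hoechst. Imaged intensity is fitted in both directions against DMSO controls.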

[20] = APR_HepG2_p53Act_72hr: Apredica 72-hour HepG2 Assay for p53 Activation (AID 2282923); conditions: high-content imaging, actives raise or lower the signal;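 note: average cellular p53 protein immunofluorescence intensity in HepG2 cells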
Outline: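 Readout: p53 immunofluorescence quantified by automated high-content imaging at 20x, six fields per well, nuclei located via Hoechst. Dosing ran 72 hr over ten concentrations from 0.39 to 200 uM; bidirectional curve fitting against DMSO baseline.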

Measured: AC50

CCN(Cc1cccc(S(=O)(=O)O)c1)c1ccc(C(=C2C=CC(=[N+](CC)Cc3cccc(S(=O)(=O)O)c3)C=C2)c2ccccc2S(=O)(=O)[O-])cc1
inactive: [1] | [2] | [3] | [4] | [5] | [6] | [7] | [8] | [9] | [10] | [11] | [12] | [13] | [14] | [15] | [16] | [17]

Cc1cn([C@H]2C[C@H](N=[N+]=[N-])[C@@H](CO)O2)c(=O)[nH]c1=O
inactive: [1] | [2] | [3] | [4] | [5] | [6] | [7] | [8] | [10] | [11] | [12] | [13] | [14] | [15] | [18] | [16] | [17]
active: [9] 46.3 µM

CC1=CC(=O)/C(=C(/C)O)C(=O)O1
inactive: [1] | [2] | [3] | [4] | [5] | [6] | [7] | [8] | [9] | [10] | [11] | [12] | [13] | [14] | [15] | [18] | [16] | [17]

Clc1cc(Cl)c2c(c1)N=C1CCCCCN1C2
inactive: [1] | [2] | [3] | [4] | [5] | [7] | [8] | [9] | [10] | [11] | [12] | [13] | [14] | [15] | [18] | [16] | [17]
active: [6] 0.0248 µM

c1ccc(C[n+]2cccc3ccccc32)cc1
active: [1] 178 µM | [3] 115 µM | [4] 100 µM | [6] 32.8 µM | [7] 167 µM | [9] 36.8 µM | [10] 54.8 µM | [11] 20.6 µM | [13] 109 µM | [14] 87 µM | [15] 25.6 µM | [17] 68.9 µM
inactive: [2] | [5] | [8] | [12] | [16]

CC(C)(C)c1csc(-c2cc3cc(OCc4ccccc4CC(=O)O)ccc3o2)n1
inactive: [1] | [2] | [3] | [4] | [5] | [6] | [7] | [8] | [9] | [10] | [11] | [12] | [13] | [19] | [15] | [18] | [20] | [16] | [17]

O=c1c(-c2ccc(O)cc2)coc2cc(O)cc(O)c12
active: [1] 43.1 µM | [3] 32.6 µM | [6] 78.9 µM | [8] 70.7 µM | [9] 47.4 µM | [10] 42.9 µM | [12] 57 µM | [20] 72.9 µM
inactive: [2] | [4] | [5] | [7] | [11] | [13] | [14] | [19] | [15] | [16] | [17]

Cc1ccc2oc(CN(Cc3ccccc3)C(=O)Nc3c(F)cc(F)cc3F)c(-c3ccc(Cl)cc3)c2c1
inactive: [1] | [2] | [3] | [4] | [5] | [6] | [7] | [8] | [9] | [10] | [11] | [12] | [13] | [14] | [15] | [18] | [20] | [16] | [17]

O=C(O)c1ccccc1C(=O)OCc1ccccc1
inactive: [1] | [2] | [3] | [4] | [5] | [6] | [7] | [8] | [9] | [10] | [11] | [12] | [13] | [14] | [15] | [18] | [16] | [17]

CCCCOC(=O)c1ccc(O)cc1
inactive: [1] | [2] | [3] | [4] | [5] | [6] | [7] | [8] | [9] | [10] | [11] | [12] | [13] | [14] | [15] | [18] | [20] | [16] | [17]

CCCCCCCCOc1ccc(C(=O)c2ccccc2)c(O)c1
active: [1] 103 µM | [9] 164 µM | [10] 91.6 µM
inactive: [2] | [3] | [4] | [5] | [6] | [7] | [8] | [11] | [12] | [13] | [14] | [19] | [15] | [18] | [20] | [16] | [17]

CC(C)(O)c1ccc(CNC(=O)c2cccnc2Oc2ccc3nonc3c2)cc1
inactive: [1] | [2] | [3] | [4] | [5] | [6] | [7] | [8] | [9] | [10] | [11] | [12] | [13] | [14] | [19] | [15] | [16] | [17]
